In the library only some 6.3% were active in any assay of this set; here they are far more common.
Abs 340nm = compounds absorbing at 340 nm. compound absorbance at 340 nm, fold over control. 65,000 tested, under 10 active. fold change at 10 µM;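 active means at 10 µM dose, initial 340 nm absorbance at least 2 fold that of control wells; inactive means change under 2 fold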;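 further: initial absorbance extrapolated from kinetic A340 decline of NADH oxidation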
NADH enzymes = inhibition of NAD/NADH coupling enzymes, library profiling. AID 774. IC50, µM (doses to about 10 µM), without a hit: top-dose inhibition. 65,000 tested, 0.02% active. coupled PK/LDH NADH assays, four targets;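 active means single-dose screening hits from any of four coupled enzyme assays that gave an IC50 when retested across doses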;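 further: the DPM-DC format reads NADH fluorescence rather than 340 nm absorbance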
Spn DPM-DC inh = inhibitors of Streptococcus pneumoniae diphosphomevalonate decarboxylase | purified DPM-DC, PK/LDH coupled NADH fluorescence | calls only at 10 µM | 65,000 tested, 0.49% active | AID 556;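 active means the 320 compounds with the highest percent inhibition in the single-dose primary screen, excluding strongly autofluorescent ones, cut at about 32% in these data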;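 further: kinetic rate of NADH fluorescence loss reporting ADP formed by the decarboxylase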
Autofluor 339 = intrinsic fluorescence of library compounds, ex339/em460 – biochemical, MLSMR library, data from DPM-DC assay, artefact control, profiling panel; AID 709; 65,000 tested, 5.5% active; compound autofluorescence, ex339/em460 nm, NADH buffer; hits give high values; 1 = no-compound wells, NADH background; fluorescence fold increase at 10 µM;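 active means at 10 µM, mean starting fluorescence two-fold or more over control wells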;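 further: signal is the first read of a kinetic run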
PMK inhibit = inhibitors of Streptococcus pneumoniae phosphomevalonate kinase. inhibition, % at 10 µM. 65,000 tested, 0.49% active. purified PMK, PK/LDH-coupled NADH absorbance 340 nm;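 active means top-ranked compounds by inhibition in the single 10 µM screen, taking a fixed number of the strongest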;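 further: 0% = full reaction with DMSO carrier and 100% = background rate without enzyme reaction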
MK inhibit = blocks S. pneumoniae mevalonate kinase. purified MK, PK/LDH-coupled NADH absorbance 340 nm. inhibition, % at 10 µM. 65,000 tested, 0.48% active. AID 555;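 active means ranked among the strongest by inhibition in the single 10 µM screen, a fixed top-ranked set picked for dose follow-up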
Starred values were filed as active, the others as inactive; i = inactive; nt = not tested or not shown; + = active, no number.

SMILES	Abs 340nm	NADH enzymes	Spn DPM-DC inh	Autofluor 339	PMK inhibit	MK inhibit
COc1cc(C#CC#CCN2CCCCC2)ccc1O	1	0%	i	1.1	0	1
COc1ccc(OC)c(NC(=O)c2c(NC(=O)c3ccco3)sc3c2CCC3)c1	1.1	9%	i	2.1*	4	10
CCOCCCn1c(=N)c(C(=O)NCc2ccc3c(c2)OCO3)cc2c(=O)n3cccc(C)c3nc21	1.1	17%	i	2.7*	10	12
Cc1ccc(CNC(=O)c2cc3c(=O)n4cccc(C)c4nc3n(CC3CCCO3)c2=N)cc1 (stereo not given)	1	5%	nt	4*	0	10
COCCCNc1nc2ccccc2nc1NS(=O)(=O)c1cccs1	1.1	8%	i	1.2	16	7
CC(C)Oc1ccc(Cc2c(O)nc(NCCCN(C)C)[nH]c2=O)cc1	1	0%	i	1.1	0	0
CC(C)C(OC(=O)c1ccco1)C(=O)NCc1cccs1 (stereo not given)	0.97	6%	i	1.1	12	0
CCCN(CCC)c1nc2ccccc2nc1C(C#N)C(=O)OCCOC (stereo not given)	1	4%	i	1.5	5	7
COC(=O)/C=c1\sc2ncnn2c1=O	1	1%	i	1	2	1
Cc1nc(COC(=O)c2c(C)nn(-c3ccccc3)c2C)cs1	1	6%	i	1.1	11	7
CN(C)c1nc(-c2ccccc2)c2cnn(Cc3ccccc3)c2n1	1	9%	nt	2.1*	8	10
COC(=O)c1ccccc1NC(=O)C1CC(=O)N(C2CCCCC2)C1 (stereo not given)	1	2%	i	1.1	3	4
Cc1cc(-n2c(C)cc(C(=O)CSc3ccc4c(c3)OCCO4)c2C)no1	1	4%	i	1.1	12	0
Cc1cccc(-n2ncc(C#N)c2N)c1	1	2%	i	1	4	8
NC1C2CN(c3nc4c(cc3F)c(=O)c(C(=O)O)cn4-c3ccc(F)cc3F)CC12 (stereo not given)	1.2	10%	i	2.1*	4	5
Cc1ccc(-c2nc3ccccc3n3nnnc23)cc1	1.1	8%	nt	3.8*	7	9
CCOC(=O)c1nc2sc3c(c2c(=O)[nH]1)CCCC3	1.1	2%	nt	2.5*	8	2
CCN(CC)CCNc1nc2ccccc2n1C	1	1%	i	1.1	0	4
O=c1[nH]c(NCCO)nc2c1C1(CCCCC1)Cc1ccccc1-2	1	11%	nt	3.9*	10	11
O=C(COC(=O)CCC(=O)c1cccs1)Nc1ccc(S(=O)(=O)N2CCOCC2)cc1	0.97	4%	i	0.97	11	1
CCOC(=O)C1CCCN(Cc2ccccc2OCC)C1 (stereo not given)	1.1	14%	i	1.1	0	41*
COc1ccccc1CNC(=O)C1CCN(S(=O)(=O)N2CC(C)CC(C)C2)CC1 (stereo not given)	1	12%	i	0.97	25*	5
CCCN(CC(=O)c1cc(C)n(C)c1C)S(=O)(=O)c1cccc(C(F)(F)F)c1	1	15%	+	2.9*	8	6
CC(=O)Nc1nc2c(c3c1c(=O)oc1ccccc13)CCCCC2	1	3%	i	1.2	0	8
COc1cc2c(cc1OC)/C(=C/C(=O)N1CCOCC1)NC(C)(C)C2	1	13%	+	2.5*	1	6
SMILES	Abs 340nm	NADH enzymes	Spn DPM-DC inh	Autofluor 339	PMK inhibit	MK inhibit
COC(=O)c1cc2c(ccn2-c2ccc(F)cc2)n1CC(=O)N1CCN(C(=O)c2ccco2)CC1	1.1	5%	nt	3.5*	0	9
CCOC(=O)c1oc2nc(C(C)C)c3c(c2c1N)CC(C)(C)OC3	1.1	8%	nt	3.8*	11	4
O=C(Nc1ccccn1)c1cccc(S(=O)(=O)N2CCOCC2)c1	1	7%	i	0.95	6	10
Cc1nn2c(N3CCCC3)cc(C(C)C)nc2c1-c1ccccc1	1	5%	i	2.1*	6	6
Nc1ccc(C(=O)OCc2nc3ccccc3[nH]2)cc1	1	6%	i	1	16	0
Cc1cc(C(=O)NCC2CCCO2)n(-c2ccccc2)n1 (stereo not given)	1.1	11%	i	1.1	20	13
CC(C)C(c1nnnn1Cc1ccc(F)cc1)N1CCN(C(=O)c2ccco2)CC1 (stereo not given)	1	4%	i	1.1	1	8
COC(=O)Nc1nnc(CCc2ccccc2)s1	0.99	4%	i	1	10	6
CC1CN(C(=O)c2cc3c(s2)CCC3)CC(C)O1 (stereo not given)	1	3%	i	1.1	7	1
COC(=O)c1cc(OC)c(OC)cc1NC(=O)c1cc(C)on1	1	7%	i	1.1	5	16
CC(=O)Nc1ccc(N2S(=O)(=O)c3ccccc3S2(=O)=O)cc1	0.98	6%	i	1	14	5
CCOC(=O)C1CCN(C(=O)CN(c2ccc(OC)c(OC)c2)S(=O)(=O)c2ccccc2)CC1	1	27%	i	1.1	2	71*
CC1(C)Cc2c(c(N3CCOCC3)nc3sc(C#N)c(N)c23)CS1	1.1	2%	nt	2.5*	0	7
O/N=C1\CCC\C1=C/c1ccco1	1.1	15%	+	1.4	8	4
CCOc1ccc2[nH]c(=O)c(CN(Cc3ccc(F)cc3)C(=O)c3ccco3)cc2c1	1	8%	i	1.7	1	6
O=C(O)CC1NC(=O)N(c2ccc(Cl)cc2)C1=O (stereo not given)	0.99	3%	i	1.1	6	2
CC1(C)Cc2c(C#N)c(N3CCN(C(=O)c4ccco4)CC3)nc(Cc3ccccc3)c2CO1	1	11%	nt	2.2*	7	15
COc1ccc2c(c1)cc1n2CCN2CCCN=C12	1.1	12%	i	2.1*	10	11
O=C(Nc1cccc2nsnc12)c1ccc2c(c1)OCCO2	0.99	10%	i	1.8	10	7
CN(C)S(=O)(=O)c1cccc(-c2cn3ccccc3n2)c1	1	2%	i	1.8	6	0
CC(C)c1cc(N2CCN(C(=O)c3ccco3)CC2)n2c(nc3ccccc32)c1C#N	1.1	9%	nt	2.1*	13	5
CCOC(=O)C1CCN(c2nc3cc(OC)ccc3cc2C#N)CC1	0.99	9%	i	2.1*	12	7
CN1CC(=O)NC1=NC(=O)c1ccc(Cl)c(S(=O)(=O)N2CCCCCC2)c1	0.99	9%	i	1.1	28*	0
CCOCCCNC(=O)c1cc2c(=O)n3cccc(C)c3nc2n1C	1.1	1%	nt	2.1*	2	0
Cc1ccc(S(=O)(=O)NC(CC(=O)NCC2CCCO2)c2ccco2)cc1 (stereo not given)	1.1	3%	i	1.1	1	9
CCc1cc(N2CCOCC2)cc2c1[nH]c1ccccc12	1	6%	nt	4*	3	9
